The whole screen tested about 69,000 compounds, of which about 8,600 (12%) showed an effect of 50% or more. What follows is part of a selection rich in strong results, with near analogues and random picks from the rest.
system: Plasmodium berghei; experiment: Screen against P. berghei liver stage (PbLuc), transformed with Luciferase, at 10uM; format: functional, HepG2; settings: tested at 10 uM

| SMILES | INHIBITION [%] |
| --- | --- |
| Cc1nnc(N2CCOC(Cn3cccn3)C2)c(C#N)c1C (configuration not stated) | 17.8 |
| CC(C)CC(=O)N1CC(=O)c2sc(Nc3ccc(F)cc3F)nc2C1 | 63.4 |
| COc1ccc2c(c1)CCCN2C(=O)c1cccc(N(C)C)c1 | 87.9 |
| O=C(Cc1ccccc1)C1CCCN(Cc2cncn2C2CCCC2)C1 (configuration not stated) | 69 |
| CCN(Cc1noc(CC(C)C)n1)Cc1ccccc1OCC(=O)O | 11.8 |
| CCCc1ccc(CN2CCC3(CCC(=O)N(C(C)C(=O)O)C3)CC2)o1 (configuration not stated) | 1.74 |
| Cc1nc(C)c(C(=O)N2CCc3nnc(C4CCCN4C)n3CC2)s1 (configuration not stated) | -14.6 |
| CC(=O)N1CC[C@@]2(O)CCCC[C@H]2[C@@H]1c1ccccc1 | 45 |
| CC(=O)N1CC(Cc2nccc3ccn(C)c23)C1 | 47.2 |
| CN(C)[C@@H]1CN(Cc2ccccn2)C[C@H]1c1cn(C)c2ccccc12 | 13.55 |
| CC(C)n1cc(CN2CCCN(C(=O)CC3CCCCC3)CC2)cn1 | 4.71 |
| COCCNC(=O)Cn1ccc2ccc(F)cc21 | 17.1 |
| Cc1nn(C)c2sc(C(=O)N3CCCC(n4ccnc4C)C3)cc12 (configuration not stated) | 28.4 |
| CN(C)C(=O)c1nnc2ccc(N3CCOCC3)cc2n1 | -13.9 |
| Cc1ccc(C(=O)N(C)Cc2cc(Br)cs2)c(=O)[nH]1 | 15 |
| Cc1noc(C(C)N(C)CC(=O)NCCc2ccc(Cl)cc2)n1 (configuration not stated) | -9.3 |
| Cc1occc1C(=O)N1CCO[C@H]2[C@H](Oc3cccnc3)CC[C@@H]21 | 18.6 |
| Cc1ocnc1C(=O)N(C)[C@@H]1CC[C@@H](n2ccnc2C)[C@@H]1O | 45.9 |
| COc1ccc(C(C)NCCC(N)=O)cc1F (configuration not stated) | 49.4 |
| CC(=O)N1CCN(CCCSCc2ccccc2)CC1 | -23.5 |
| Cc1ccsc1CN(CCN(C)C)Cc1ccccn1 | 35.1 |
| CCN(CC)S(=O)(=O)NCCc1cc(C)ccc1OC | -12.9 |
| Cc1csc2c(N3CCC(NCCc4ccnn4C)CC3)ncnc12 | 53.6 |
| COc1c(CNC2CCOc3c(Cl)cccc32)c(C(C)C)nn1C (configuration not stated) | -69 |
| CCC1C=CCN1C(=O)c1cc(COc2ccccc2OC)[nH]n1 (configuration not stated) | -2.39 |
| Fc1cccc(CNc2cncc(-n3cccn3)n2)c1 | 50.1 |

| SMILES | INHIBITION [%] |
| --- | --- |
| CC(C)CC(=O)N1CCCCC(NC(=O)CCc2cccnc2)C1 (configuration not stated) | 34.4 |
| COc1cc(C2Nc3cc(Cl)ccc3C3=NCCN32)cc(OC)c1OC (configuration not stated) | 38.8 |
| CN(Cc1ccco1)Cc1ccccc1CNC(=O)c1csnn1 | 46.4 |
| CC(C)c1nnc2n1CCN(Cc1ncc(-c3ccccc3)o1)C2 | 38.85 |
| CCCN1CCCC1c1ccc(C(=O)N2CCOCC2)s1 (configuration not stated) | 42.1 |
| COc1c(C2CCCN2C(=O)c2ccc(C(N)=O)s2)c(C)nn1C (configuration not stated) | 2.93 |
| Cc1ccnc(N2Cc3cnn(Cc4ccc(F)cc4)c3C2)n1 | 39.1 |
| CN1C(=O)CC(c2cnn(C)c2)C12CCN(C(=O)C1CC=CC1)CC2 (configuration not stated) | -16.5 |
| Cn1nc(C(=O)N2CCOCC2)cc1C(=O)Nc1ncc(Cl)cc1Cl | -0.71 |
| CC[C@@H](Cn1ncc2ccccc2c1=O)NC(=O)c1cnccn1 | -3.94 |
| O=C(Nc1ccccc1F)C1CN(C(=O)c2ccc3c(c2)OCO3)C1 | 46.1 |
| Cc1c(C)n(CC(O)CN2CCOCC2)c2c(Cl)cccc12 (configuration not stated) | 56.5 |
| COC(=O)CC(NC(=O)c1cccc(CS(C)(=O)=O)c1)c1cccs1 (configuration not stated) | 71.2 |
| CC(C)C1CN(C(=O)c2ccccc2)CCS1 (configuration not stated) | 61.3 |
| CC(O)CN(C(=O)NC1CC1)C(C)C (configuration not stated) | 55.4 |
| CN(C)[C@@H]1COC[C@@H]2CN(Cc3ccc4c(c3)OCO4)C[C@@H]21 | -13.7 |
| c1cncc(CNC2CCc3ncnn3C2)c1 (configuration not stated) | 33.3 |
| O=C(O)c1cncc(Cc2ccccc2F)c1 | -8.58 |
| CCN(CC)C(=O)CS(=O)(=O)c1cc(OC)c(OC)cc1C | -48.3 |
| CCc1nc(C2CCCN2CCn2cncn2)no1 (configuration not stated) | 16.7 |
| COCCN1CCC(CNc2nccc(-c3cnn(C)c3)n2)CC1 | 13.3 |
| Cc1c(NC(C)C(C)C)cccc1C(=O)NCc1nccn1C (configuration not stated) | 57.4 |
| COc1cccc(Cl)c1C(C(=O)O)N(C)Cc1nnc(C)o1 (configuration not stated) | 52.2 |
| COC(=O)CCn1ccc(=O)c2ccccc21 | 20.9 |
| COc1cc(C(C)=O)ccc1OCC(=O)N(Cc1ccsc1)C1CC1 | -16 |
| OC1(CNCc2noc(Cc3ccccc3)n2)CCCNC1 (configuration not stated) | 26 |

From ChEMBL document CHEMBL4513216, “Probing the Open Global Health Chemical Diversity Library for Multistage-Active Starting Points for Next-Generation Antimalarials” (ACS Infect Dis, 2020)
